A short description of experiment [1]: A CellTox Green Cytotoxicity Assay to monitor cytotoxicity in HEK293 cells - 40 hour (AID 1224871). Also: nearly all actives have a fitted effect of over 45% in size. Also: potency is read from the fitted curve at half-maximal effect. The procedure, abridged: (§1)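 HEK293 cells, 600/well, were preincubated 5 hours and then exposed to compounds at 37 C for up to 40 hours. A cell-impermeant cyanine dye staining dead-cell DNA was read by fluorescence at 0, 8, 16, 24, 32 and 40 h time points.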
Experiment [2] is described as follows: qHTS RealTime-Glo MT Cell Viability Assay in HEK293 cells - 16 hour (AID 1224872). Also: nearly all actives have a fitted effect of over 50% in size. Also: potency is read from the fitted curve at half-maximal effect. The procedure, abridged:
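Tox21 10K qHTS, HEK293, 600 cells/well, RealTime-Glo reagent co-dispensed with cells; 5 h preincubation, compound by pintool, 37 C, luminescence at 0–40 h.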

A short description of experiment [3]: qHTS RealTime-Glo MT Cell Viability Assay in HepG2 cells - 8 hour (AID 1224873). Also: nearly all actives have a fitted effect of over 55% in size. Also: potency is read from the fitted curve at half-maximal effect. In short, it runs like this: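 HepG2 cells mixed with RealTime-Glo MT reagents (NanoLuc plus cell-permeant prosubstrate) were seeded at 600 cells/well, incubated 5 h at 37 C/5% CO2, then pinned with compounds in DMSO; nonlytic luminescence tracked viability during 40 h treatment.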

Experiment [4] is described as follows: qHTS RealTime-Glo MT Cell Viability Assay in HEK293 cells - 40 hour (AID 1224874). Also: nearly all actives have a fitted effect of over 50% in size. Also: potency is read from the fitted curve at half-maximal effect. The settings on record: RealTime-Glo luminescence; max response: stronger effect = lower value. In short, it runs like this:
(§2)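 600 cells/well were plated with the nonlytic NanoLuc/prosubstrate reagent, pre-incubated 5 h, then given 23 nL of compound in DMSO. Incubation at 37 C for 40 h, with luminescence from viable-cell-reduced substrate read repeatedly from 0 h.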

Experiment [5] is described as follows: A CellTox Green Cytotoxicity Assay to monitor cytotoxicity in HEK293 cells - 24 hour (AID 1224875). Also: nearly all actives have a fitted effect of over 45% in size. Also: potency is read from the fitted curve at half-maximal effect. The procedure, abridged:
as §1

Experiment [6] is described as follows: A CellTox Green Cytotoxicity Assay to monitor cytotoxicity in HepG2 cells - 16 hour (AID 1224876). Also: nearly all actives have a fitted effect of over 45% in size. Also: potency is read from the fitted curve at half-maximal effect. In short, it runs like this: (§3)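 HepG2 cells, 600/well, preincubated 5 h with CellTox Green dye, then exposed to Tox21 compounds in DMSO at 37 C for up to 40 h. Dead-cell DNA fluorescence read at the indicated time point.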
A short description of experiment [7]: qHTS RealTime-Glo MT Cell Viability Assay in HepG2 cells - 32 hour (AID 1224877). Also: nearly all actives have a fitted effect of over 55% in size. Also: potency is read from the fitted curve at half-maximal effect. In short, it runs like this: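 Cells + NanoLuc/prosubstrate dispensed (600 cells/well) → 5 h at 37 C/5% CO2 → compounds in DMSO transferred → 40 h incubation at 37 C, luminescence read at 0, 8, 16, 24, 32, 40 h.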
Experiment [8] is described as follows: A CellTox Green Cytotoxicity Assay to monitor cytotoxicity in HepG2 cells - 24 hour (AID 1224878). Also: nearly all actives have a fitted effect of over 45% in size. Also: potency is read from the fitted curve at half-maximal effect. The procedure, abridged: as §3
The nature of experiment [9]: qHTS RealTime-Glo MT Cell Viability Assay in HEK293 cells - 0 hour (AID 1224880). In short, it runs like this:
as §2

Experiment [10] can be described thus: A CellTox Green Cytotoxicity Assay to monitor cytotoxicity in HepG2 cells - 40 hour (AID 1224879). Also: nearly all actives have a fitted effect of over 40% in size. Also: potency is read from the fitted curve at half-maximal effect. In short, it runs like this:
as §3

The values that follow come from PubChem BioAssay (Tox21).

Where “and” joins values, the source holds several entries; their conditions need not be identical. Equal entries are not always repeated. Results filed as inconclusive are left out. Where a structure was tested more than once in an assay, its records may differ in their call. Calls of active or inactive are those of the source. Calls follow the shape of the dose curve; as a rule, active = well fitted curve in the direction sought with a large enough effect in the repeat runs; inconclusive = weak or mixed curves; inactive = no such curve, though single readings can be large; an effect the other way counts as inactive or inconclusive.
% is scaled to controls: 0 for no effect and ±100 for the full control effect.

As to `CCCCCCCCP(=O)(O)O`, the Potency entry in [1], in experiment [2], in [3], in experiment [5], in experiment [6] and in experiment [7] was “inactive” throughout. In addition, in experiment [8], the Potency entry was “inactive”. Besides, the max response in experiment [4] is -9.79% (inactive). In addition, the outcome in [9] was inactive.
On to `CC(C)(C)CC(C)(C)c1ccc(O)cc1`, for which the Potency in experiment [1] was 30.9 µM (active) and 21.3 µM (active); in [2] it was 12.3 µM (active); in experiment [3] it was 21.9 µM (active); in experiment [5], 13.8 µM (active) and 21.3 µM (active); in experiment [6], 27.5 µM (active) and 10.7 µM (active); in experiment [7], 43.6 µM (active) and inactive. In addition, the Potency in experiment [8] is 19.5 µM (active) and 13.4 µM (active); in experiment [10] it was 17.4 µM (active) and 15.1 µM (active). Besides, the max response in experiment [4] is -17% (inactive). Moreover, the call in experiment [9] was inactive.
On to `N#CC1(N=NC2(C#N)CCCCC2)CCCCC1`, for which the Potency entry in experiment [1], in experiment [2], in experiment [3], in [5], in experiment [6] and in experiment [7] was “inactive” in each case. In [8], the Potency entry is “inactive”. Also, the max response in experiment [4] was -7.83% (inactive). Besides, the result in experiment [9] was inactive.
In the case of `NCCc1cc(O)c(O)cc1O`, the Potency entry in [1], in [2], in [3], in experiment [5], in [6] and in experiment [7] was “inactive” in each case. In addition, the Potency entry in experiment [10] is “inactive”. Further, the max response in experiment [4] was -1.21% (inactive). Besides, the compound was called inactive in [9].
Regarding `O=C([O-])c1ccccn1.O=C([O-])c1ccccn1.O=C([O-])c1ccccn1.[Cr+3]`, the Potency result in experiment [1], in [2], in [3], in experiment [5], in [6] and in experiment [7] was “inactive” throughout. The Potency result in experiment [8] is “inactive”. In addition, the max response in experiment [4] was 2.2% (inactive). Also, the compound was classed as inactive in experiment [9].
`O=C1NC(=O)C(=O)C(=O)N1`: the Potency entry in experiment [1], in experiment [2], in experiment [3], in experiment [5], in experiment [6] and in experiment [7] was “inactive” each time. In experiment [10], the Potency entry is “inactive”. In addition, the max response in experiment [4] was 6.33% (inactive).
On to `COc1ccccc1N1CCNCC1`, for which the Potency result in experiment [1], in experiment [2], in experiment [3], in experiment [5], in experiment [6] and in [7] was “inactive” throughout. The Potency result in experiment [10] was “inactive”. For the same compound, the max response in [4] was -1.42% (inactive). For the same compound, the call in [9] was inactive.
Turning to `Nc1cccc2ccccc12`, the Potency result in [1], in experiment [2], in experiment [3], in experiment [5], in experiment [6] and in experiment [7] was “inactive” in each case. Also, the Potency entry in [8] and in [10] was “inactive” throughout. Further, in experiment [4], the max response was -9.7% (inactive) and -1.99% (inactive). For the same compound, in experiment [9], the result was inactive.
In the case of `CCOC(=O)NC(O)C(Cl)(Cl)Cl` (stereo unspecified), the Potency entry in [1], in experiment [2], in [3], in experiment [5], in experiment [6] and in experiment [7] was “inactive” throughout. Also, the Potency entry in [10] is “inactive”. In experiment [4], the max response is 7.58% (inactive). Moreover, the compound was called inactive in experiment [9].
Consider `C1CCNCC1`, for which the Potency entry in [1], in [2], in experiment [3], in experiment [5], in experiment [6] and in experiment [7] was “inactive” throughout. For the same compound, in [10], the Potency result was “inactive”. The max response in [4] was 0.2% (inactive). The compound was called inactive in experiment [9].
On to `O=C(NCNC(=O)NC1C(=O)NC(=O)N1CO)NC1C(=O)NC(=O)N1CO` (stereo unspecified), for which the Potency entry in [1], in experiment [2], in experiment [3], in experiment [5], in experiment [6] and in experiment [7] was “inactive” in each case. Also, the Potency entry in experiment [8] is “inactive”. The max response in [4] is 4.4% (inactive). In experiment [9], the result was inactive.
Turning to `CCc1cnc(C2=NC(C)(C(C)C)C(=O)N2)c(C(=O)O)c1` (stereo unspecified), the Potency result in experiment [1], in experiment [2], in experiment [3], in experiment [5], in experiment [6] and in experiment [8] was “inactive” throughout. In addition, the Potency result in experiment [10] was “inactive”. Moreover, the max response in [4] was 1.73% (inactive) and 22.4% (inactive). Also, the outcome in experiment [9] was inactive.
Regarding `O=C(O)c1ccc(=O)[nH]c1`, the Potency result in experiment [1], in [2], in [3], in experiment [5], in experiment [6] and in experiment [8] was “inactive” throughout. In experiment [10], the Potency entry was “inactive”. Also, in experiment [4], the max response is 5.8% (inactive). Besides, the compound was called inactive in experiment [9].
For the compound `O=P(OCC(Br)CBr)(OCC(Br)CBr)OCC(Br)CBr` (stereo unspecified), the Potency entry in experiment [1], in experiment [3], in experiment [5], in experiment [6] and in [8] was “inactive” in each case. Further, the Potency in experiment [2] was 22.2 µM (active); in experiment [4] it was 27.9 µM (active). For the same compound, the call in experiment [9] was inactive.
